High-throughput results: PubChem, National Center for Advancing Translational Sciences (NCATS)
Rows were chosen to be rich in hits. Some 12% of all compounds tested hit in one or more screens of this group.
JMJD2A Tudor inh – blocks the human JMJD2A Tudor domain; O75164; AlphaScreen JMJD2A-Tudor / H3K4me3 peptide binding; Potency, µM (top dose mostly 114 µM), for the others: top-dose activity change, negative = inhibition, most hits filed as inhibitors; hit rate 4.4% among 390,000; further: potency means the concentration at half of the fitted maximal effect; on the % scale 0 is the no-effect control and ±100 the full control effect; nearly all actives have a fitted effect of over 50% in size
G9a inh – inhibitors of human histone lysine methyltransferase G9a. Q96KQ7. hit rate 8.8% among 350,000. Potency, µM (doses to about 102 µM), inactives show at the highest dose activity, negative = inhibition, actives largely listed as inhibitors. AID 504332. G9a H3K9 monomethylation, AlphaScreen, 2 h; further: potency means the concentration at half of the fitted maximal effect; on the % scale 0 is the no-effect control and ±100 the full control effect; nearly all actives have a fitted effect of over 75% in size
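AlphaScreen read-out: biotin-H3K9 peptide (500 nM) methylation by 20 nM enzyme with 20 uM SAM, 2 h at room temperature after 15 min compound preincubation; anti-monomethyl H3K9 antibody plus donor/acceptor beads, 10 min dark.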
PI5P4K alpha inh – blocks human PI5P4K alpha kinase activity | P48426 | max response, % | hit rate 1.2% among 330,000 | PI5P4Kalpha enzyme, ADP-Glo luminescence, 60 min; stronger effect = lower value; active means max response of -50% or lower; inconclusive means between -30% and -50%; inactive means -30% or higher; further: value at the top dose of about 77 µM; on the % scale 0 is the no-effect control and ±100 the full control effect
Target sequence (P48426 whole entry, looked up): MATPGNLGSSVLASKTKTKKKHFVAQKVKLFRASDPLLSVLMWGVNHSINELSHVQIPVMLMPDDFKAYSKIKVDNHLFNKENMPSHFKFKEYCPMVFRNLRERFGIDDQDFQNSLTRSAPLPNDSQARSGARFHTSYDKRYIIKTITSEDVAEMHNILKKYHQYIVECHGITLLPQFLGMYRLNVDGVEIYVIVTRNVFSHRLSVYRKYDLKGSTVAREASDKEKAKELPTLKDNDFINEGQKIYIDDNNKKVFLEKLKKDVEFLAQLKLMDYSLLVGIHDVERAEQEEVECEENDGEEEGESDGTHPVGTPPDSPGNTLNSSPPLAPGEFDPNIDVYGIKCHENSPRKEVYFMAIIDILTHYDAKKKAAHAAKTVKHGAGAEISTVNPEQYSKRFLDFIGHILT
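Human PI5P4Kalpha with substrate in 0.038 M HEPES pH 7.4, 0.28 mM EGTA, 0.1% CHAPS, 5% DMSO; reaction started with 5 microM ATP (final), 60 min at room temperature. ADP formed read by ADP-Glo luminescence.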
PLK1 PBD inh – PLK1 (human) polo-box domain binding inhibition | P53350 | Plk1 PBD binding of FITC phosphopeptide, fluorescence polarization | Potency, µM, for the others: max response, negative = inhibition, usual class: inhibitors | hit rate 2.8% among 360,000 | AID 720504; further: potency means the concentration at half of the fitted maximal effect; series mostly up to about 57 µM; on the % scale 0 is the no-effect control and ±100 the full control effect; nearly all actives have a fitted effect of over 65% in size
HP1b chromo inh – HP1-beta chromodomain-methylated histone interaction inhibition | AlphaScreen HP1-beta / biotin-H3K9me3 peptide binding | hit rate 0.56% among 390,000 | Potency, µM (doses to about 114 µM), without a hit: at the highest dose activity change, negative = inhibition, actives largely listed as inhibitors | AID 540317; further: potency means the concentration at half of the fitted maximal effect; nearly all actives have a fitted effect of over 70% in size
Target sequence (P83916 whole entry, looked up): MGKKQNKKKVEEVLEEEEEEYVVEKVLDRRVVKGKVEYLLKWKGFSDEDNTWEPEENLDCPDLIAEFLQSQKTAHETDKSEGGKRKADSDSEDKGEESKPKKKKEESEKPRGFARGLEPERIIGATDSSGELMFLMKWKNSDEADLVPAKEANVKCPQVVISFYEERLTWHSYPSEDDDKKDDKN
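Compound inhibition of the preformed complex between 50 nM HP1-beta and 50 nM biotinylated H3K9me3 peptide was read by AlphaScreen. Buffer was PBS pH 7.4 with 0.01% Tween-20. Incubations ran 30 min at room temperature, with 10 ug/mL donor/acceptor beads.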
BAZ2B inh – inhibitors of human BAZ2B bromodomain | Q9UIF8 | AID 504333 | hit rate 4.4% among 360,000 | Potency, µM (doses to about 114 µM), for inactives: top-dose activity change, negative = inhibition, usual class: inhibitors | AlphaScreen BAZ2B-H3K14Ac peptide displacement; further: potency means the concentration at half of the fitted maximal effect; on the % scale 0 is the no-effect control and ±100 the full control effect; nearly all actives have a fitted effect of over 60% in size
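In this displacement format the biotinylated H3(5-23) peptide acetylated at Lys14 serves as ligand at 50 nM, with BAZ2B at 50 nM in PBS pH 7.4 containing 0.01% Tween-20. Donor and acceptor beads are 10 ug/mL final.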
Starred values were filed as active, the others as inactive; ? = inconclusive; . = no result given; [ ] = another dose, or the depositor's remark. Unless noted, the call rests on the fitted dose curve; in most records, active means well fitted curve in the direction sought with a large enough effect; inconclusive means small, poorly fitted or top-dose-only effect, or another doubt; inactive means no such curve, though single readings can be large; an effect the other way counts as inactive or inconclusive.

SMILES	JMJD2A Tudor inh	G9a inh	PI5P4K alpha inh	PLK1 PBD inh	HP1b chromo inh	BAZ2B inh
O=C(CSc1nc2scc(-c3ccccc3)c2c(=O)[nH]1)N1CCCCC1	-9%	50µM*	3	-16%	14%	-27%
Cc1c(C=O)c2ccccc2n1CCOc1ccccc1F	5%	23%	-1	1%	30%	-3%
Cc1c(C(=O)O)cccc1-n1c(C)cc(/C=N/Nc2ccc([N+](=O)[O-])cn2)c1C	-2%[11.4 µM]	45µM*	?	?	-29%	45µM*
COc1cccc(C(=O)C(C#N)=C(SC)SC)c1	-20%	40µM*	-8	15µM*	-22%	-24%
CCOC(=O)c1ccc(S(=O)(=O)Nc2nc3cc(S(=O)(=O)NC4=NCCCCC4)ccc3s2)cc1	89µM*	3.5µM*	-54*	24µM*	-22%	.
O=C(/C=C/c1ccccc1)Oc1ccc(C(=S)N2CCOCC2)cc1	-15%[11.4 µM]	-24%	14	-15%	14%	-1%
O=[N+]([O-])c1cc(C(F)(F)F)ccc1N1CCN(CCO)CC1	-18%	4%	4	-7%	18%	-3%
O=C1CN(C(=S)Nc2ccccc2Cl)CCN1	-8%	45µM*	4	-21%	39%	-28%
CCCCOc1ccc(C(=O)NCC(c2ccc(Cl)cc2)N2CCOCC2)cc1 (configuration not stated)	-14%	8%[59 µM]	.	.	44%	-11%
COc1c(N2CCN(C(=S)NCc3ccccc3)C(C)C2)c(F)cc2c(=O)c(C(=O)O)cn(C3CC3)c12 (configuration not stated)	56µM*	20%	-14	?	-31%	79µM*
O=C(O)c1ccc2c(c1)S(=O)(=O)c1cc(N3CCN(c4cnccn4)CC3)ccc1C2=O	.	.	-67*	-2%	.	.
C=C(C)C(=O)Nc1cccc(C2=NOC3(C2)C[C@@H](C(N)=O)N(C(=O)/C=C/C=C/C)C3)c1 (some centres not stated)	3.2µM*	?	-50*	?	?	2µM*
Cc1cc(C)c(C)c(OCCCCn2cnc3ccccc3c2=O)c1	5%	44%	.	-3%	43%	24%
Cc1cc(C)c(NC(=O)COC(=O)Cc2ccsc2)c(C)c1	-15%	15%	-7	27µM*	-2%	1%
Cc1c(NC(=S)N/N=C/c2ccc([N+](=O)[O-])cc2O)c(=O)n(-c2ccccc2)n1C	45µM*	2%	?	-19%	29%	14µM*
CCOC(=O)c1ccc(NC(=O)CSc2nnc(-c3ccncc3)n2-c2ccccc2)cc1	-28%	-16%[59 µM]	.	.	29%	4%
Cc1ccc(S(=O)(=O)CCC(O)c2ccc(Cl)cc2)cc1 (configuration not stated)	-14%	-5%	-1	-9%	15%	0%
O[C@@H]1[C@@H]2c3cc4c(cc3CN3CCC(=C[C@@H]1O)[C@H]23)OCO4	.	20%[21.5 µM]	.	.	.	.
CCOC(=O)c1c(CN2CCN(C)CC2)oc2ccc(O)cc12	-20%	50µM*	-1	1%	31%	?
COc1cccc(C(=O)C[n+]2ccccc2/C=N/O)c1	-2%	50µM*	3	-6%	43%	-25%
O=C(O)Cc1c(C(=O)O)[nH]c2ccc(C(=O)O)cc12	-11%	50µM*	4	3%	34%	?
Cc1ccc(Cc2c(C)nc3nc(SCC(=O)NCCCN4CCCCCC4)nn3c2C)cc1	-30%	35µM*	1	-11%	-23%	?
O=C(CSc1oc(-c2cccs2)nc1S(=O)(=O)c1ccc(F)cc1)NCC1CCCO1 (configuration not stated)	-30%	45µM*	-18	-27%	30%	0%
Cc1ccc(-c2ccc(CCC(=O)O)n2-c2ccc(C)c(Cl)c2)cc1	?	13µM*	.	.	-19%	?
Oc1cncc(Cc2ccccc2)c1	-9%	-4%	7	-10%	39%	12%
SMILES	JMJD2A Tudor inh	G9a inh	PI5P4K alpha inh	PLK1 PBD inh	HP1b chromo inh	BAZ2B inh
CNC(=O)c1ccc2nc(-c3cccc(C)c3)c(-c3cccc(C)c3)nc2c1	-21%[57.1 µM]	.	.	.	5%[57 µM]	.
Cc1cccc2sc(=S)[nH]c12	.	.	?	21µM*	.	.
O=C(CSC(=S)N1CCOCC1)Nc1ncc2c(n1)CC(c1ccco1)CC2=O (configuration not stated)	4%	4%	-10	2%	36%	-14%
c1ccc(C2CNCCc3ccccc32)cc1 (configuration not stated)	-7%	-2%	-2	-15%	22%	-10%
COc1ccc(C2/C=C\CN(C(=O)C3CC3)C(C)C(=O)N2Cc2ccc(F)cc2)cc1 (configuration not stated)	-22%	.	.	.	50%	.
CCOc1ccc(CCNC(=O)c2cc(=O)[nH]c3ccc(S(=O)(=O)N(CC)CC)cc23)cc1OCC	-12%	31%	5	-1%	20%	-6%
Cc1cc(N2C(=O)C(O)=C(C(=O)c3ccc(C)o3)C2c2cccc(Cl)c2)no1 (configuration not stated)	.	.	?	-13%	.	.
Nc1nc(SCC(=O)c2cc(F)ccc2F)n[nH]1	-25%	40µM*	-9	-6%	1%	-21%
COc1ccc(C(=O)NC(=S)Nc2ccc(CN3CCOCC3)cc2)cc1Br	?	45µM*	3	3%	-10%	?
Cc1ccc(S(=O)(=O)c2cn(CC(=O)Nc3ccc4c(c3)OCO4)c3ccc(C)cc3c2=O)cc1	-28%	?	.	.	10%	-37%
CCOC(=O)c1sc(Nc2ccc(F)cc2)nc1C	-5%	-11%[59 µM]	19	8%	7%	-26%
Nc1c(S(=O)(=O)c2ccccc2)cnc2c(-c3ccc(F)cc3)cnn12	-6%	-1%	.	-12%	35%	-5%
CCN1C(=O)/C(=C\c2cn(CCC#N)nc2-c2ccc(F)cc2)SC1=S	22µM*	35µM*	15	?	?	35µM*
COc1cc(C(=S)N2CCOCC2)ccc1OC(=O)c1cc(OC)c(OC)c(OC)c1	-32%	14µM*	1	?	-16%	-29%
CCOc1cccc(OCCCNCCCOC)c1	2.8µM*	?	-9	-2%	?	40µM*
